From ChEMBL document CHEMBL1201862, “PubChem BioAssay data set” (2004)
In all, about 400,000 compounds went through this assay and about 2,100 (0.53%) were called active. Inconclusive results (about 14%) are left out. No rule for the calls is given here. What follows is part of a selection rich in actives, with near analogues and random picks from the rest.

The molecules below were run against Ataxin-2 (Homo sapiens) (UniProt Q99700) (assay: qHTS for Inhibitors of ATXN expression.).
Format: functional

Sequence of Ataxin-2 (Homo sapiens) (Q99700 whole entry): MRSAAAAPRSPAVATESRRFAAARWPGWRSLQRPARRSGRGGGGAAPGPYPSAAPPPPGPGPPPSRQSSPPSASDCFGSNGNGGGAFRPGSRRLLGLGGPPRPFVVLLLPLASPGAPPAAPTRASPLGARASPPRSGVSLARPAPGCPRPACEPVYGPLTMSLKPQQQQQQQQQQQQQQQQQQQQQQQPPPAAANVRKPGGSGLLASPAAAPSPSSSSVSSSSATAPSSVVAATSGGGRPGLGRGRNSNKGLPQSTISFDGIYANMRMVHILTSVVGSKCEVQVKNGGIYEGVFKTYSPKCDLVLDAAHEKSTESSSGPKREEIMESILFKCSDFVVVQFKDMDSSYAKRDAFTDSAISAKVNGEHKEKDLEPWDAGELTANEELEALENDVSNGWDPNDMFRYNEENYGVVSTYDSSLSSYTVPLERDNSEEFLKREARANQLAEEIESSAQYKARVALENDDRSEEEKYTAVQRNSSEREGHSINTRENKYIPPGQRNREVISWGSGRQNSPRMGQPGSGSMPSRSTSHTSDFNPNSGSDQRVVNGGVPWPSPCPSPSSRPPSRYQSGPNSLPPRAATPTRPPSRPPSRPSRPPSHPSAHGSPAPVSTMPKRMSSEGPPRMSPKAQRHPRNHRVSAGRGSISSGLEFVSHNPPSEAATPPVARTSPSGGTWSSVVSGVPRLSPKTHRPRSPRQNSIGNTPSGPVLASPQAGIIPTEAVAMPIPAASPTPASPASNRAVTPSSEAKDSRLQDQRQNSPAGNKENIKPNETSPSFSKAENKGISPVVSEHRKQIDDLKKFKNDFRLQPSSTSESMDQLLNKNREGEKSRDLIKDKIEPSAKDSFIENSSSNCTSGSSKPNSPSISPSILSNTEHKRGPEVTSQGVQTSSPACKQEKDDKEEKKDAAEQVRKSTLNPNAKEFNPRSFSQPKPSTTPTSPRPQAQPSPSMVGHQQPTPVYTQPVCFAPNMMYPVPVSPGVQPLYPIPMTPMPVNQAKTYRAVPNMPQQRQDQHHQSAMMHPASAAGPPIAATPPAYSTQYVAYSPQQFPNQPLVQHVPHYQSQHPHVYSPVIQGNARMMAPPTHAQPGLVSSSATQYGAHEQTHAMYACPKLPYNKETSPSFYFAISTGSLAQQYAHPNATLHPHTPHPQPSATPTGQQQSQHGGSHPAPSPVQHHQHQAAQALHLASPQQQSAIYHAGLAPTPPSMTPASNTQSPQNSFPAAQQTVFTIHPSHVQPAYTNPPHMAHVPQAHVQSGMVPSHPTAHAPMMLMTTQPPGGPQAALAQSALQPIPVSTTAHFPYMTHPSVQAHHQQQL

| SMILES | Potency |
| --- | --- |
| Cc1nc2ccc(C(=O)Nc3cccc(OCC(=O)N(C)C)c3)cn2c1N(C)CC1CCCCC1 | 35.5 µM (active) |
| O=C(OCCN1C(=O)c2cccc3c(N4CCOCC4)ccc(c23)C1=O)c1cccc(Cl)c1 | inactive |
| CN(C)CCCN(C(=O)CCOc1ccccc1)c1nc2c(F)cccc2s1 | 22.4 µM (active) |
| Cc1ccccc1NC(=O)c1nc(S(C)(=O)=O)ncc1Cl | inactive |
| N#C/C(=C\c1c(Oc2ccccc2F)nc2ccccn2c1=O)C(=O)NC1CCS(=O)(=O)C1 (centres undefined) | inactive |
| CCCC(=O)OCCNc1cc(Sc2nccn2C)c2nonc2c1[N+](=O)[O-] | 39.8 µM (active) |
| FC(F)Oc1ccc(/C=N/NC(=S)Nc2cc(C(F)(F)F)ccc2Cl)cc1 | 39.8 µM (active) |
| CC1C2=C(O)CC(C)(C)CC2=NC2=C1C(=O)CC(C)(C)C2 (centres undefined) | inactive |
| CC(C)CC1c2[nH]c3ccccc3c2CCN1C(=O)CCC(=O)N(C)C (centres undefined) | inactive |
| COC(CN(C)C(=O)c1cn(C)c2ccc(S(=O)(=O)N(C)C3CCCCC3)cc2c1=O)OC | inactive |
| COc1cc(/C=N\NS(=O)(=O)c2ccccc2)cc(OC)c1OC | inactive |
| Cc1c(Cl)cccc1N(CC(=O)NC(C)c1ccccc1)S(C)(=O)=O (centres undefined) | inactive |
| COc1ccc(CCNC(=O)Cc2c(C)c3ccc(O)c(C)c3oc2=O)cc1OC | inactive |
| O=C(NCc1ccco1)C1CCC(N2C(=O)C3C4CCC(C4)C3C2=O)CC1 (centres undefined) | inactive |
| N#Cc1cc([N+](=O)[O-])c(-n2nnc3ccccc32)c([N+](=O)[O-])c1 | 22.4 µM (active) |
| Cc1ccc(C(C)(C)C)cc1S(=O)(=O)N1CC(=O)Nc2ccccc21 | inactive |
| COc1ccc(C(=O)/C=C/c2cn(CC(O)CN3CCc4ccccc43)c3ccccc23)cc1 (centres undefined) | inactive |
| CN1CCN(S(=O)(=O)c2ccc(Sc3nnnn3-c3ccccc3)c([N+](=O)[O-])c2)CC1 | 39.8 µM (active) |
| Cc1ccc2c(Cl)cc(Cl)c(OCC(=O)O)c2n1 | inactive |
| C=CC[C@H](CC(=O)N[C@H](CO)Cc1ccccc1)C(=O)N[C@@H](COC(=O)[C@@H](CC=C)CC(=O)OC(C)(C)C)Cc1c[nH]c2ccccc12 | 25.1 µM (active) |
| O=c1c(-c2nc3ccccc3s2)cccn1Cc1ccc(Cl)c(Cl)c1 | inactive |
| CC1(C)Cc2c(cnn2-c2ccccc2)C(NC(=O)CCN2CCCC2=O)C1 (centres undefined) | inactive |

| SMILES | Potency |
| --- | --- |
| CCOC(=O)N1CCN(C(=O)c2cn(CC)c3ccc(S(=O)(=O)N4CCCCC4)cc3c2=O)CC1 | inactive |
| COC(=O)c1cc(=O)n(CCc2ccccc2F)/c(=N/c2ccc(F)c(Cl)c2)s1 | 33.6 µM (active) |
| Nc1c(C(=O)NCC2CCCO2)c2nc3ccccc3nc2n1-c1ccccc1 (centres undefined) | inactive |
| CCOc1ccc(OCC)c(NC(=O)CN(c2ccc(C)cc2)S(=O)(=O)c2c(C)n[nH]c2C)c1 | 35.5 µM (active) |
| COCCNC(=O)/C(C#N)=C/c1c(N2CCN(C)CC2)nc2c(C)cccn2c1=O | inactive |
| COc1cccc2cc(C(=O)C3=C(O)C(=O)N(CCN(C)C)C3c3ccc(Cl)cc3)oc12 (centres undefined) | inactive |
| O=C(CSc1nnc(O)n1CCc1ccccc1)NC1CCCC1 | inactive |
| CCN(CC)CCCNC(=O)c1cn(-c2cccc(OC)c2)c(=O)c2ccccc12 | inactive |
| COC/C=C/C1=CC2=CC(=O)C(C)(OC(=O)c3cnc4ccccc4n3)C(=O)C2=CN1Cc1ccccc1 (centres undefined) | 12.6 µM (active) |
| Cc1cc(=O)oc2cc(OC(=O)c3cncc(Br)c3)ccc12 | inactive |
| CCN(CC)C1=CC2=CC(=C(C#N)C#N)CCC2CC1 (centres undefined) | inactive |
| CCCn1/c(=N\C(C)=O)c(C(=O)OCC)cc2c(=O)n3ccccc3nc21 | inactive |
| CCCCCN1C(C(=O)c2ccccc2)=C(NC(=O)c2ccc(OC)c(OC)c2)c2ccccc2S1(=O)=O | inactive |
| Cc1onc(-c2ccccc2)c1C(=O)OCCOc1ccccc1F | inactive |
| COc1ccc(C(=O)/C=C/c2ccc(O)cc2)c(O)c1C/C=C(\C)CCC=C(C)C | 39.8 µM (active) |
| Cc1c(CC(=O)N2CCN(C(=O)C3COc4ccccc4O3)CC2)c(=O)oc2c(C)c(O)ccc12 (centres undefined) | inactive |
| COC(=O)c1cc(-n2cccc2)ccc1N1CCOCC1 | inactive |
| C=CCO/C(O)=C1\C(C)=NC(SCC(=O)Nc2nccs2)=C(C#N)C1c1ccc(Cl)cc1 (centres undefined) | inactive |
| Cc1ccc(S(=O)(=O)N2CCOCC2)cc1C(=O)N1C(=O)c2cccc(N)c2C1=O | inactive |
| CCCCC[C@@H](C)N1C[C@H](COCc2ccccc2)Oc2cc(N3CCC[C@@H]3CO)ccc2S1(=O)=O | 39.8 µM (active) |
| CN(C)Cc1ccccc1CNC(=O)c1cccc(S(=O)(=O)Nc2ccc3c(c2)OCO3)c1 | inactive |
| CCN(CC)c1ccc2c(C)c(-c3ccc(N)cc3)c(=O)oc2c1 | inactive |

| SMILES | Potency |
| --- | --- |
| Cc1ccc(C(=O)N2CCN(Cc3ccc4c(c3)OCO4)CC2)cc1S(=O)(=O)N1CCOCC1 | inactive |
| CCn1cc([N+](=O)[O-])c(C(=O)N2N=C(c3ccc(Cl)c(Cl)c3)CC2c2ccccc2O)n1 (centres undefined) | 39.8 µM (active) |
| O=C(Nc1nnc(-c2ccc3c(c2)CCCC3)o1)c1ccccc1 | 39.8 µM (active) |
| CCN(CC)S(=O)(=O)c1ccc2c(c1)N(CC(=O)N1CCN(c3cccc(C)c3)C(C)C1)C(=O)CO2 (centres undefined) | 35.5 µM (active) |
| Cc1cc(/C=N/NC(=O)Cn2c3ccccc3c(=O)c3ccccc32)c(C)n1-c1ccc(Cl)cc1 | inactive |
| O=C(N/N=C/c1ccc(-c2ccc([N+](=O)[O-])cc2)o1)c1cccnc1 | inactive |
| CN(C)CCn1cnc2c(c1=N)C(c1ccccc1)c1ccc3ccccc3c1O2 (centres undefined) | 28.2 µM (active) |
| Nc1cc(C(F)(F)F)cc([N+](=O)[O-])c1N | inactive |
| CC1=CN2C(=N)/C(=C/c3ccc([N+](=O)[O-])o3)C(=O)N=C2S1 | 28.2 µM (active) |
| COc1ccc(C)cc1N(C(=O)c1ccccc1F)c1nc2ccccc2s1 | inactive |
| N#CC1=C(N)Oc2cc(O)c(Cl)cc2C1c1ccccc1F (centres undefined) | inactive |
| CC(=O)N(C1=C(Cl)C(=O)c2ccccc2C1=O)C1CCCCC1 | inactive |
| CCN1CCN(c2nc3c(C)cccn3c(=O)c2/C=C(\C#N)C(=O)NC)CC1 | inactive |
| O=C(Nc1ccccc1)NN(C(=O)CCl)c1ccccc1 | 22.4 µM (active) |
| COc1ccc(-c2cc(C(=O)Nc3ccc(S(=O)(=O)Nc4onc(C)c4C)cc3)c3ccccc3n2)cc1 | inactive |
| CCOC(=O)N1CCN(C(=O)CSc2nc(O)c3cnn(-c4ccc(C)cc4)c3n2)CC1 | inactive |
| COc1ccccc1-n1nnnc1S(=O)(=O)Cc1ccc(Cl)cc1 | 25.1 µM (active) |
| CCN(CC)c1ccc2cc(S(=O)(=O)c3ccc(Cl)cc3)c(=O)oc2c1 | inactive |
| COc1ccc(/C=C2\CCc3c2nc2ccccc2c3C(=O)O)cc1OC | inactive |
| Cc1ccc(N2C(=O)/C(=C\Nn3cnnc3)c3ccccc3C2=O)cc1 | inactive |
